Bioassay records from PubChem BioAssay.
BAP1 inh = blocks human BAP1 ubiquitin-AMC hydrolysis; calls only at 20 µM; Q92560; actives 0.48% (n = 72,000); AID 436; recombinant BAP1, Ub-AMC hydrolysis fluorescence kinetic; active compounds read low;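 active = activity remaining at or below 50% of control, provided the compound also passes the data quality filters; inactive = the rest, including low values that fail the filters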;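 also: 100% = DMSO wells rate and 0% = substrate alone blank rate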
Autofluor 339 = intrinsic fluorescence of library compounds, ex339/em460 – biochemical, MLSMR library, data from DPM-DC assay, artefact control, profiling panel; fluorescence fold increase at 10 µM; compound autofluorescence, ex339/em460 nm, NADH buffer; active compounds read high; 1 = no-compound wells, NADH background; actives 5.5% (n = 65,000);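 active = at 10 µM, mean starting fluorescence two-fold or more over control wells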;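 also: signal is the first read of a kinetic run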
A340 absorber = absorbance at 340 nm; compound absorbance at 340 nm, fold over control; 65,000 tested, under 10 active; fold change at 10 µM;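 active = at 10 µM dose, initial 340 nm absorbance at least 2 fold that of control wells; inactive = change under 2 fold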;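 also: initial absorbance extrapolated from kinetic A340 decline of NADH oxidation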
M1 ag = M1 muscarinic receptor agonism; CHO-M1 cells, Fluo-4 calcium fluorescence, agonist mode; active compounds read high; B-score at 10 µM; actives 3% (n = 64,000);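 active = fluorescence rise, raw or as B-score row- and column-corrected plate score, outside the 99.7% band of its plate's samples, either direction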
WNV protease inh = blocks West Nile virus NS2B-NS3 protease activity. WNV NS2B-NS3 protease, fluorogenic substrate Ex360/Em465; active compounds read low. z-score (concentration not given with the values). actives 0.18% (n = 65,000); in the data active = z-score below about -3
Target sequence (P06935 1371-1501 limits assumed): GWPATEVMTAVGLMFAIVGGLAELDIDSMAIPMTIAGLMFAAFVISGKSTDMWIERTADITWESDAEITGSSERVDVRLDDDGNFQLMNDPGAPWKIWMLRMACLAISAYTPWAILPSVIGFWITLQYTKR
Target sequence (P06935 1502-1679 limits assumed): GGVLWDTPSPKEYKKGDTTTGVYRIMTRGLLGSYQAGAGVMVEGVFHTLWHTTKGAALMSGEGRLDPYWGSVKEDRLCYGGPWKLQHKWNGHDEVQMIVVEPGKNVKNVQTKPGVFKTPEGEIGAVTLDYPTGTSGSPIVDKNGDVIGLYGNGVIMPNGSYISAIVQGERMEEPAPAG
M1 antag = M1 muscarinic receptor (rat) antagonism. P08482. CHO-M1 cells, Fluo-4 calcium, ACh EC80 antagonist mode; active compounds read low. B-score at 10 µM. actives 3.4% (n = 64,000);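 active = calcium fluorescence response, raw or row-and-column corrected B-score, differing from the plate sample mean either way at a set confidence level, mostly lower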
* = called active by the depositor; i = inactive; nt = not tested or not shown. Most compounds without a hit are left out; they make up all but 9.7% or so of the library.

SMILES | BAP1 inh | Autofluor 339 | A340 absorber | M1 ag | WNV protease inh | M1 antag
Cc1ccc2c(CN3CCN(CCO)CC3)cc(=O)oc2c1 | i | 1.1 | 1.04 | -0.414 | 1.6 | 0.245
Cc1ccc(NC(=O)C2C3CC4OC(=O)C2C4C3)cc1Cl (stereo not given) | i | 1.08 | 1.03 | 0.404 | -6.43* | 0.196
Cc1cc(=O)oc2cc(OC(C)C(=O)O)c(Cl)cc12 (stereo not given) | nt | 3.17* | 1.05 | -0.0372 | -0.43 | 1.09
Cc1cc(C)c2oc(-c3ccc(C)c(NC(=O)c4cccc(F)c4)c3)nc2c1 | i | nt | nt | nt | nt | nt
COC(=O)c1cnn2c(C(F)(F)F)cc(-c3ccc(F)cc3)nc12 | i | 3.29* | 1.08 | 0.0949 | 0.03 | -0.00881
Cc1cnc(N)c2c(=O)oc3ccccc3c12 | nt | 2.11* | 1.12 | 0.00589 | 1.22 | 0.732
COCCCn1c(=N)c(C(=O)NCC2CCCO2)cc2c(=O)n3cccc(C)c3nc21 (stereo not given) | i | 2.89* | 1 | -1.05 | 6.88 | -2.28
O=C(c1cc2ccccc2oc1=O)N1CCN(c2ccc(N3CCOCC3)nn2)CC1 | i | 1.07 | 1.01 | -0.384 | -4.02* | -0.127
O=C(CCC1CCCC1)Nc1ccc(S(=O)(=O)N2CCOCC2)cc1 | i | nt | nt | nt | nt | nt
CN(C(=O)c1cccs1)c1ccccc1C(=O)O | i | 2.18* | 1.04 | -0.957 | -0.18 | 0.24
Cc1cccc(NC(=O)c2ccc(Cl)cc2)n1 | i | nt | nt | nt | nt | nt
COc1ccccc1-n1c(=O)[nH]c2c(C(N)=O)nc(-c3cccnc3)nc21 | i | 2.46* | 1.04 | -0.00117 | 0.07 | 0.0405
O=C(Nc1ccccc1F)c1ccc(S(=O)(=O)N2CCCc3ccccc32)cc1 | i | nt | nt | nt | nt | nt
CCNC(=O)c1cc2c(=O)n3cccc(C)c3nc2n1C | nt | 4.98* | 1.09 | -0.848 | -0.74 | 0.169
Cc1nc2sc(C)c(C)c2c(=O)[nH]1 | i | 1.02 | 1.09 | -0.184 | -1.03 | 0.206
CCn1nnc(NC(=O)c2cc3ccccc3o2)n1 | i | 1.03 | 1.01 | 0.213 | 1.09 | 3.35*
c1ccc2c(c1)oc1c(NCc3ccc4c(c3)OCO4)ncnc12 | i | 1.08 | 0.99 | 5.73* | -0.21 | -1.7
CCN(CC)C(=O)c1sc2nc(-c3ccncc3)[nH]c(=O)c2c1C | nt | 4.97* | 1.12 | 0.0795 | 0.28 | 0.022
CCOC(=O)c1cc(-c2ccc3c(c2)OCO3)nc2onc(C)c12 | nt | 3.28* | 1.01 | -1.16 | 0.37 | 0.358
COc1ccc(-c2cc(-c3cccs3)c(C#N)c(SCC(=O)NCc3ccco3)n2)cc1 | i | 2.51* | 1.04 | -0.567 | -0.69 | -0.154
CCCCN(C)Cc1c(O)ccc2c(=O)c(Oc3ccccc3Br)c(C(F)(F)F)oc12 | i | nt | nt | nt | nt | nt
CCOC(=O)C1C(=O)CC(C)(O)C(C(=O)OCC)C1c1cccc([N+](=O)[O-])c1 (stereo not given) | i | nt | nt | nt | nt | nt
CC(=O)COc1ccc2c(C)c(Cc3ccccc3)c(=O)oc2c1 | i | nt | nt | nt | nt | nt
CS(=O)(=O)Nc1ccccc1C(=O)NC1CC2CCC1C2 (stereo not given) | nt | 3.79* | 1.05 | -0.54 | 0.64 | -0.502
Cc1cc(C(=O)NCc2cccs2)c(C)o1 | i | 1.05 | 1.04 | -7.38e-05 | 0.56 | 0.0298
SMILES | BAP1 inh | Autofluor 339 | A340 absorber | M1 ag | WNV protease inh | M1 antag
Cc1ccc2[nH]c3c(N4CCN(Cc5ccccc5)CC4)ncnc3c2c1 | i | 1.83 | 1.05 | 5.63 | -0.06 | -1.66
COCc1cc(C)c2c(N)c(C#N)sc2n1 | i | 2.44* | 1.04 | -1.6 | 0.39 | 0.683
O=c1c2cc(N3CCOCC3)ccc2[nH]c(=S)n1Cc1ccco1 | i | 3.54* | 1.06 | -0.677 | -0.89 | 0.0121
O=C(Cc1ccc(Cl)cc1)N1CCN(c2ccc([N+](=O)[O-])cc2)CC1 | i | nt | nt | nt | nt | nt
CCCCn1c(NC(=O)c2ccccc2)c(C#N)c2nc3ccccc3nc21 | nt | 3.77* | 1.08 | nt | 0.43 | nt
CCOC(=O)N1CCN(C(=O)c2cc(C)c3c(C)nn(-c4ccccc4)c3n2)CC1 | i | 1.13 | 1 | -0.0821 | 0.54 | 0.425
COc1ccc(-c2cc3nc4n(c(=O)c3s2)CCC4)cc1 | i | 3.02* | 1.04 | -1.22 | 1.34 | 0.632
Cc1c(C(=O)NCC2CCCO2)oc2ccc(S(=O)(=O)N3CCCC3)cc12 (stereo not given) | nt | 1.13 | 1.06 | -0.0322 | 0.24 | 0.184
CCOC(=O)C1CCCN(C(=O)C(C)Oc2ccc(Cl)cc2Cl)C1 (stereo not given) | i | 1.06 | 1.02 | 4.54* | -0.54 | 0.138
CCCCN(C)C(=O)CCC(=O)Nc1ccc2nc(N3CCOCC3)cc(C)c2c1 | nt | 4.75* | 1.05 | 0.423 | 0.89 | -0.0358
CCOc1ccc(C(=O)Nc2nc(-c3ccc(CC)cc3)cs2)cc1 | i | nt | nt | nt | nt | nt
CCOc1ccc(-c2nc(C#N)c(N3CCCCCC3)o2)cc1 | nt | 2.43* | 1 | 0.0271 | -0.67 | 0.161
C=CCc1c(C)c2ccc(OC(C)=O)cc2oc1=O | i | nt | nt | nt | nt | nt
CCCCCCc1ccc(C(=O)Nc2cc3cc([N+](=O)[O-])ccc3oc2=O)cc1 | i | nt | nt | nt | nt | nt
COc1ccc(CCNc2oc(COc3ccc(F)cc3)nc2C#N)cc1 | i | 1.1 | 1 | 0.958 | 0.11 | -0.0803
Cc1cc(N2CCN(C)CC2)nc2ccc(NC(=O)c3ccc(Br)o3)cc12 | nt | 1.1 | 1.22 | -0.35 | -0.34 | -2.39
CC(C)C1C(C#N)=C(N)Oc2n[nH]c(-c3ccccc3)c21 (stereo not given) | i | 1.06 | 0.98 | -0.152 | -0.36 | 1.27*
O=C1CC(c2cccc(Br)c2)Nc2ccc3ccccc3c21 (stereo not given) | i | nt | nt | nt | nt | nt
CN(C)C=Nc1ncc2c([nH]c3ccccc32)c1C#N | i | 2.08* | 1.16 | 0.495 | 0.37 | -0.0613
CCOC(=O)C1=C(C)NC(=O)CC1c1ccccc1I (stereo not given) | i | nt | nt | nt | nt | nt
COc1ccc2c(c1)CCC1=C2NC(=S)NC1c1cccc(F)c1 (stereo not given) | i | nt | nt | nt | nt | nt
CCOc1ccc(NC(=NS(=O)(=O)c2ccc(Cl)cc2)c2ccccc2)cc1 | i | nt | nt | nt | nt | nt
CCCN1C(=O)c2ccccc2NC1c1ccc(OC)cc1OC (stereo not given) | nt | 5.07* | 1.05 | 0.718 | 0.3 | 0.0208
COc1ccccc1-c1nn2c(C(F)(F)F)nnc2s1 | i | 3.01* | 1.07 | -0.965 | 0.05 | 0.247
Cc1cc2oc(=O)cc(COC(=O)c3cccc(N(C)C)c3)c2cc1C | i | 2.09* | 1.07 | -1.91 | -0.37 | -0.0787
COc1ccc2[nH]c(=O)c(CN(Cc3nnnn3Cc3ccccc3)CC3CCCO3)cc2c1 (stereo not given) | nt | 2.14* | 1.08 | -0.471 | -1.21 | 0.722
